This is part of a sample that, as a whole, favours compounds with a hit. Of some 83,000 tested, about 20% had one in any assay.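 The endpoint reported here, percent growth, reads 100 for growth as untreated, 0 for no net growth and -100 for all cells dead.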 Values without a mark were called inactive. Activity calls are given as the source filed them. The calls were made as follows: active = growth percent below 10; inactive = the rest.

In the test the test system is HL-60(TB) leukemia. Nature of the test: NCI-60 one-dose screen, 48 h (100 = growth as untreated, 0 = no growth, -100 = all killed). To be noted: 10 µM unless noted.
Consider `C=CCn1c(-c2nc3ccc(C(=C(C#N)C#N)c4ccccc4)cc3[nH]2)cc2cc(Br)ccc21`, for which the growth was 59.2%.

For `O=C(Nc1ccc(F)cc1)c1cc(-c2ccc(F)cc2F)ccc1O`, the growth is 0.532% (active).

With `N#CC1=C2NCCCNc3oc(nc3C#N)Cc3ccccc3CC(=N1)O2`, the growth is 62.9%.

`OC1CCN(CCCOc2c3ccccc3nc3c2oc2ccc(Cl)cc23)CC1`: the growth is 14.4%.

As to `CNC(=O)c1cc(-c2ccc(NC(=O)Nc3ccc(N4CCN(C)CC4)c(C(F)(F)F)c3)cc2)nc2cccnc12`, the growth was -16.4% (active).

Turning to `Oc1ccc(CSc2nnc(-c3cnccn3)o2)c2cccnc12`, the growth is -11.5% (active).

In the case of `Nc1nc(N)c2c(n1)NC(c1ccccc1)CC(c1ccc(Nc3nc(NCCO)nc(Nc4ccc(Cl)cc4)n3)cc1)=N2` (centres undefined), the growth was 2.55% (active).

Turning to `COC[C@@]1(C)CC[C@]2(C)CC[C@]3(C)C(=CC[C@@H]4[C@@]5(C)CCCNC(C)(C)[C@@H]5CC[C@]43C)C2C1` (some centres undefined), the growth was 48.3%.

Take `Cc1ccc(-c2cc3nc(C(Cl)Cl)nc(-c4ccccc4)n3n2)cc1`: the growth was 55.1%.

Consider `NC(=O)N1N=C(c2cc3ccccc3oc2=O)CC1c1cn(-c2ccccc2)nc1-c1ccc(Cl)cc1` (centres undefined), for which the growth was 47%.

For the compound `N=c1c2cc(-c3ccccc3)oc2ncn1/N=C/c1ccc(Cl)cc1`, the growth was 116%.

As for `Nc1ccccc1NC(=O)c1ccc(NC(=O)C/C=C/c2cccnc2)cc1`, the growth was 12.6%.

With `Cc1[nH]c(C(=O)Nc2ccc(C(=O)NCC3CCNCC3)cc2OC(C)C)c(Cl)c1Cl`, the growth is 73.1%.

Consider `CN1CCN(Cc2ccc(NC(=O)c3cncc(C#Cc4cnc5ccc(O[C@H]6CCOC6)nn45)c3)cc2C(F)(F)F)CC1`, for which the growth was -41.2% (active).

For the compound `COc1ccc(-c2nnc(/N=C3/C(=O)Nc4ccc(Br)cc43)o2)cc1`, the growth is 60.4%.

As for `COc1cc(-c2nc(SCCC(C)C)nc(NNC(=O)c3ccncc3)c2C#N)cc(OC)c1OC`, the growth was 116%.

`O=S(=O)(NCCCNc1nccc(-c2[nH]c(-c3ccccc3)nc2-c2ccc(Cl)c(O)c2)n1)c1cccc2ccccc12`: the growth is 9.79% (active).

On to `COc1cc2oc(-c3cccc(NC(=O)c4cccc([N+](=O)[O-])c4)c3)cc(=O)c2c(OC)c1OC`, for which the growth was 68.9%.

As to `Cc1[nH]c(C(=O)Nc2ccc(C(N)=O)cc2N2CCOC(C)C2)c(Cl)c1Cl` (centres undefined), the growth was 98.1%.

For `C/C=C/C=C1\C[C@H]2CO[C@H](O2)C1=O`, the growth was 99.8%.

On to `O=C1Nc2ccc(Cl)cc2/C1=C/c1ccc(OCc2ccc(F)cc2)cc1`, for which the growth was 94.6%.

For the compound `O=S(=O)(Nc1ccc2c(c1)OCO2)c1ccc(-c2cnc(C3CC3)o2)cc1`, the growth is 3.52% (active).

In the case of `CC[C@]12C=CCN3CC[C@]4(C(=C(C(=O)OC)C1)Nc1cc5c(cc14)[C@@H]1[C@H](O5)[C@@H](O)[C@@]4(CC)CC(C(=O)OC)=C5Nc6cc(O)ccc6[C@@]56CCN1C46)C32` (some centres undefined), the growth was -9.82% (active).

On to `Oc1c(Cl)cc(Cl)c2ccc(CN3CCCCC3)nc12`, for which the growth is 32.9%.

In the case of `CCCc1cc2cc(-n3nc(CC)c4c3CC(C)(C)CC4=O)cc(NC3CCC(O)CC3)c2c(=O)[nH]1` (centres undefined), the growth is -2.33% (active).

Consider `NS(=O)(=O)c1ccc(Nc2nc(N/N=C/c3ccc(Cl)cc3)nc(Nc3ccccc3)n2)cc1`, for which the growth is 72.5%.

Turning to `CCO/C=N/C1=C(C#N)C(c2ccc(OC)cc2)c2sc3c(CC)cccc3c2O1` (centres undefined), the growth is 9.99% (active).

Consider `CCOC(=O)c1c(NC(=O)c2cccc(C(F)(F)F)c2)sc2cc(O)ccc12`, for which the growth is 46.9%.

Take `C=C(C)[C@@H]1CC[C@]2(C(=O)ON)CC[C@]3(C)[C@H](CC[C@@H]4[C@@]5(C)C/C(=C/c6ccc(Br)cc6)C(=O)C(C)(C)[C@@H]5CC[C@]43C)[C@@H]12`: the growth is 43.6%.

On to `COc1ccc(/C=C/C(=O)c2cccc(NC(=O)CSc3nc4ccccc4c(=O)n3-c3ccccc3)c2)cc1OC`, for which the growth is 98.9%.

Regarding `Cc1ccc(CSc2nc(-c3ccc(Cl)cc3)c(C#N)c(N3CCOCC3)n2)cc1`, the growth is 98.2%.

In the case of `CN1CCN(Cc2ccc(NC(=O)c3cncc(C#Cc4cnc5ccc(O[C@@H]6CCOC6)nn45)c3)cc2C(F)(F)F)CC1`, the growth is -48.8% (active).

As to `COc1ccc(-c2cc(-c3ccc(N(C)C)cc3)n3c(n2)nc2ccccc23)cc1`, the growth is 18.4%.

For `COc1ccc(-c2nn(-c3ccccc3)cc2/C=C/C(=O)c2ccc(NC(=O)CCCCCCC(=O)NO)cc2)cc1`, the growth was 116%.
